# Measured values published in PubChem BioAssay AID1159580 (chemical genetic matrix, 2015).
# Where “and” joins values, the source holds several entries; their conditions need not be identical. Equal values may be shown once. The whole screen tested about 5,500 compounds, of which about 2,000 (36%) were called active. About 18% were inconclusive and are not listed. Some of the results follow. Unmarked numbers belong to inactive results. Rule as the data show it: active = normalized growth mostly below about 0.91 (no sharp cut-off); inconclusive = no clear call, values can overlap the other calls; inactive = mostly above about 0.92.
# Experiment: chemical genetic growth profiling, strain panel (AID 1159580);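 also: tested at 20 µM; growth read once vehicle control cultures reached saturation at 30 °C; 1 = growth at the plate median or of vehicle wells; lower values mean less growth of the strain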
# Settings: S. cerevisiae deletion strains, growth OD
smiles,measurement,setting,value
CC(=O)Oc1cccc2c1C(=O)c1c(OC(C)=O)cc(C(=O)O)cc1C2=O,normalized growth,"locus YAL013W, strain DEP1, stronger effect = lower value",1
same,normalized growth,"locus YAL021C, strain ccr4, stronger effect = lower value",0.969
same,normalized growth,"locus YAL026C, strain drs2, stronger effect = lower value",0.896 (active)
same,normalized growth,"locus YAL030W, strain snc1, stronger effect = lower value",0.93
same,normalized growth,"locus YBL061C, strain skt5, stronger effect = lower value",0.915 (active)
same,normalized growth,"locus YBR009C, strain hhf1, stronger effect = lower value",0.919
same,normalized growth,"locus YBR021W, strain FUR4, stronger effect = lower value",0.994
same,normalized growth,"locus YBR023C, strain chs3, stronger effect = lower value",0.918
same,normalized growth,"locus YBR171W, strain sec66, stronger effect = lower value",0.957
same,normalized growth,"locus YBR229C, strain ROT2, stronger effect = lower value",1.01
same,normalized growth,"locus YBR231C, strain swc5, stronger effect = lower value",0.874 (active)
same,normalized growth,"locus YBR279W, strain paf1, stronger effect = lower value",0.972
same,normalized growth,"locus YCL011C, strain gbp2, stronger effect = lower value",0.923
same,normalized growth,"locus YCL016C, strain dcc1, stronger effect = lower value",0.946
same,normalized growth,"locus YCL029C, strain bik1, stronger effect = lower value",0.585 (active)
same,normalized growth,"locus YCL061C, strain MRC1, stronger effect = lower value",0.896 (active)
same,normalized growth,"locus YCL069W, strain vba3, stronger effect = lower value",0.951
same,normalized growth,"locus YCR088W, strain abp1, stronger effect = lower value",0.929
same,normalized growth,"locus YDL005C, strain med2, stronger effect = lower value",0.943
same,normalized growth,"locus YDL035C, strain GPR1, stronger effect = lower value",1.01
same,normalized growth,"locus YDL040C, strain nat1, stronger effect = lower value",0.961
same,normalized growth,"locus YDL074C, strain BRE1, stronger effect = lower value",1.03
same,normalized growth,"locus YDL101C, strain DUN1, stronger effect = lower value",1.01
same,normalized growth,"locus YDL134C, strain PPH21, stronger effect = lower value",1.02
same,normalized growth,"locus YDL185W, strain tfp1, stronger effect = lower value",0.993
same,normalized growth,"locus YDL192W, strain arf1, stronger effect = lower value",0.175 (active)
same,normalized growth,"locus YDR001C, strain nth1, stronger effect = lower value",0.93
same,normalized growth,"locus YDR069C, strain doa4, stronger effect = lower value",0.865 (active)
same,normalized growth,"locus YDR101C, strain arx1, stronger effect = lower value",0.438 (active)
same,normalized growth,"locus YDR137W, strain rgp1, stronger effect = lower value",0.97
same,normalized growth,"locus YDR150W, strain NUM1, stronger effect = lower value",1
same,normalized growth,"locus YDR159W, strain sac3, stronger effect = lower value",0.9
same,normalized growth,"locus YDR162C, strain NBP2, stronger effect = lower value",0.99
same,normalized growth,"locus YDR195W, strain ref2",0.991
same,normalized growth,"locus YDR297W, strain sur2, stronger effect = lower value",0.913 (active)
same,normalized growth,"locus YDR318W, strain mcm21, stronger effect = lower value",0.32 (active)
same,normalized growth,"locus YDR334W, strain swr1, stronger effect = lower value",0.957
same,normalized growth,"locus YDR335W, strain msn5, stronger effect = lower value",0.949
same,normalized growth,"locus YDR388W, stronger effect = lower value",0.171 (active)
same,normalized growth,"locus YDR392W, strain spt3, stronger effect = lower value",0.84
same,normalized growth,"locus YDR502C, strain sam2, stronger effect = lower value",0.341 (active)
same,normalized growth,"locus YEL003W, strain gim4, stronger effect = lower value",0.954
same,normalized growth,"locus YEL037C, strain rad23, stronger effect = lower value",0.962
same,normalized growth,"locus YEL061C, strain CIN8 (second series), stronger effect = lower value",0.932
same,normalized growth,"locus YEL061C, strain CIN8, stronger effect = lower value",0.992
same,normalized growth,"locus YER015W, strain faa2, stronger effect = lower value",0.92 (active)
same,normalized growth,"locus YER016W, strain bim1, stronger effect = lower value",0.945
same,normalized growth,"locus YER110C, stronger effect = lower value",0.643 (active)
same,normalized growth,"locus YER111C, strain swi4, stronger effect = lower value",0.963
same,normalized growth,"locus YER155C, strain BEM2 (second series), stronger effect = lower value",0.858 (active)
same,normalized growth,"locus YER155C, strain BEM2, stronger effect = lower value",1.01
same,normalized growth,"locus YER167W, strain BCK2, stronger effect = lower value",1
same,normalized growth,"locus YFR010W, strain ubp6, stronger effect = lower value",0.943
same,normalized growth,"locus YGL078C, strain dbp3, stronger effect = lower value",1
same,normalized growth,"locus YGL086W, strain mad1, stronger effect = lower value",0.337 (active)
same,normalized growth,"locus YGL167C, strain pmr1, stronger effect = lower value",0.906 (active)
same,normalized growth,"locus YGL173C, strain kem1, stronger effect = lower value",0.929
same,normalized growth,"locus YGL227W, strain vid30, stronger effect = lower value",0.962
same,normalized growth,"locus YGL240W, strain doc1, stronger effect = lower value",0.832 (active)
same,normalized growth,"locus YGL248W, strain PDE1, stronger effect = lower value",1.01
same,normalized growth,"locus YGL253W, strain hxk2, stronger effect = lower value",0.932
same,normalized growth,"locus YGR078C, strain PAC10, stronger effect = lower value",1
same,normalized growth,"locus YGR135W, strain pre9, stronger effect = lower value",0.3 (active)
same,normalized growth,"locus YGR229C, strain SMI1, stronger effect = lower value",1.02
same,normalized growth,"locus YGR252W, strain gcn5, stronger effect = lower value",0.33 (active)
same,normalized growth,"locus YHR013C, strain ard1, stronger effect = lower value",0.991
same,normalized growth,"locus YHR027C, strain rpn1, stronger effect = lower value",0.942
same,normalized growth,"locus YHR030C, strain SLT2, stronger effect = lower value",0.999 and 0.943
same,normalized growth,"locus YHR079C, strain IRE1 (second series), stronger effect = lower value",0.481 (active)
same,normalized growth,"locus YHR079C, strain IRE1, stronger effect = lower value",0.964
same,normalized growth,"locus YHR094C, strain hxt1, stronger effect = lower value",0.476 (active)
same,normalized growth,"locus YHR129C, strain ARP1, stronger effect = lower value",1.01
same,normalized growth,"locus YHR142W, strain chs7, stronger effect = lower value",0.939
same,normalized growth,"locus YHR200W, strain rpn10, stronger effect = lower value",0.354 (active)
same,normalized growth,"locus YIL066C, strain RNR3, stronger effect = lower value",1.02
same,normalized growth,"locus YIL073C, strain SPO22, stronger effect = lower value",0.995
same,normalized growth,"locus YIL125W, strain kgd1, stronger effect = lower value",1
same,normalized growth,"locus YIR030C, strain dcg1, stronger effect = lower value",0.456 (active)
same,normalized growth,"locus YJL092W, strain hpr5, stronger effect = lower value",0.916 (active)
same,normalized growth,"locus YJL095W, strain BCK1 (second series), stronger effect = lower value",0.909 (active)
same,normalized growth,"locus YJL095W, strain BCK1, stronger effect = lower value",0.994 and 0.953
same,normalized growth,"locus YJL115W, strain asf1, stronger effect = lower value",0.939
same,normalized growth,"locus YJL129C, strain trk1, stronger effect = lower value",1
same,normalized growth,"locus YJL134W, strain LCB3, stronger effect = lower value",1.01
same,normalized growth,"locus YJL154C, strain vps35, stronger effect = lower value",0.953
same,normalized growth,"locus YJL164C, strain tpk1, stronger effect = lower value",0.875 (active)
same,normalized growth,"locus YJL166W, strain qcr8, stronger effect = lower value",0.871 (active)
same,normalized growth,"locus YJL168C, strain set2, stronger effect = lower value",0.545 (active)
same,normalized growth,"locus YJL187C, strain SWE1 (second series), stronger effect = lower value",1.01
same,normalized growth,"locus YJL187C, strain SWE1, stronger effect = lower value",0.931
same,normalized growth,"locus YJR043C, strain POL32, stronger effect = lower value",0.998
same,normalized growth,"locus YJR066W, strain TOR1, stronger effect = lower value",0.902
